# aSyn 5UTR act: Activators via SNCA 5'UTR binding, MLPCN; alpha-synuclein 5'UTR reporter, activators screen; activity score, % (tested at 7.5 µM), hits read low; hit rate 7.1% among 300,000; AID 1814; in the data active = activity score below about -60%
# * = called active by the depositor. Only a sample is shown.
SMILES,aSyn 5UTR act
CCNC(=S)Nc1cc(-c2ccc(Cl)cc2)[nH]n1,-87*
CCN(CC)CCCNc1nc2cc(OC)c(OC)cc2c2nc(-c3cccnc3)nn12,-79*
COC(=O)c1sc(NC(=O)/C=C/c2ccc(C)o2)nc1C,-65*
Cc1ccc(Sc2cnc3ccccc3n2)cc1,-176*
Cc1cc2cc(OCc3ccccc3)ccc2n1C,-183*
Cc1ccc(N=c2c([N+](=O)[O-])nn(-c3ccccc3)n2O)c(C)c1,-195*
CCC(=O)NC(c1ccccc1OC)c1ccc2cccnc2c1O (stereo not given),80
O=[N+]([O-])c1ccc(-c2cn3c(n2)CCC3)cc1,-129*
O=C(Nc1ccccn1)c1ccc(C(=O)c2ccccc2)cc1,-108*
Cc1ccc(-c2nnc(SCC#CCOC(=O)c3ccco3)o2)cc1,-66*
Nc1cccc(-c2cn3cc(C(F)(F)F)cc(Cl)c3n2)c1,-100*
COc1ccccc1C(=O)NNC(=S)Nc1ccccc1,-107*
COc1cc(/C=N/N(C)c2ccccc2)ccc1O,-156*
O=C(c1ccc2c(c1)OCO2)N1CCN(c2cccc(C(F)(F)F)c2)CC1,-77*
C/C(=N\Nc1cccc2cccnc12)c1ccc(C)cc1,-170*
Cc1ccc(C(=O)Nc2nnc(-c3ccncc3)o2)cc1,-82*
Cc1ccc2nc3sc(C(=O)N4CCCc5ccccc54)c(N)c3cc2c1,-158*
COc1cccc(NC(=O)C2=COCCO2)c1,-64*
COc1ccc2cc(C#N)c(SCC(=O)NNC(=O)Cc3ccccc3)nc2c1,-78*
O=C(CSc1nnc(C2CCCCC2)o1)Nc1ccccc1Cl,-138*
COc1ccc(N=CC2=C(O)c3ccccc3C2=O)c(OC)c1,63
Cc1cccc(C(=O)O/N=C/c2c(N3CCOCC3)n(C)c3ccccc23)c1,72
CC1CCN(Cc2c(C(=O)N/N=C/c3ccc(C(C)(C)C)cc3)nnn2-c2nonc2N)CC1,64
CN(C)c1ccc(C(=O)/C=C/c2cccnc2)cc1,-167*
CSc1nc(N)nc(SCC(=O)c2ccc(C)cc2)c1C#N,-113*
SMILES,aSyn 5UTR act
C/C(=N\NC(=O)c1ccoc1C)c1ccc(Br)s1,-65*
C=CCn1c(C)nc2c(sc3nc4c(cc32)COC(C)(C)C4)c1=O,-130*
Cc1cc(/C=N/Nc2nc(N)ncc2[N+](=O)[O-])c(C)n1-c1cccc(C(F)(F)F)c1,-117*
CC(=O)c1cccc2c(O)c(C3=Nc4ccccc4C3=O)[nH]c12,-122*
CCOc1ccc(NC(=O)c2cnc3scc(C)n3c2=O)cc1,-104*
CCOC(=O)c1sc(Nc2nc3c(OC)cccc3s2)nc1C,-164*
Nc1cccc(C(=O)OCC(=O)c2ccccc2)c1,-86*
Cc1ccc2c(c1)Cc1nc3ccccc3nc1-2,71
C#CCOCCOCCOCCNc1nc(N2CCN(C(=O)CCCCCCCCCCNC(=O)[C@H](CCCCN)n3cc(C[C@@H](C)CC)nn3)CC2)nc(N2CCN(C(=O)CCCCCCCCCCNC(=O)[C@H](CCCCN)n3cc(C[C@@H](C)CC)nn3)CC2)n1,107
Fc1ccccc1COc1ccc(C(=S)N2CCCC2)cc1,-96*
CCc1ccc(NC(=O)[C@H](C)NC(=O)C2CCN(C(=O)[C@@H](N)C(C)C)CC2)cc1,-110*
O=c1cc(-c2ccco2)oc2ccc(Cl)cc12,-96*
Cc1ccc(/C=C/C(=O)c2ccc(N3CCOCC3)cc2)s1,-133*
O=C(Nc1ccccn1)c1ccc(Cl)s1,-129*
CC(=O)Nc1cccc(NC(=O)c2oc3ccccc3c2C)c1,-272*
O=C(Cn1cc(SCc2ccccc2Cl)c2ccccc21)N1CCOCC1,-163*
CC(c1ccccn1)N(C)C(=O)c1ccc2nc(Cc3ccccc3F)oc2c1 (stereo not given),-102*
CC1(C(=O)N/N=C/c2ccc([N+](=O)[O-])o2)CC1(Br)Br (stereo not given),-96*
O=C(COC(=O)c1cc(=O)[nH]c2ccccc12)Nc1nc(-c2ccccc2)cs1,-73*
Clc1ccccc1-c1nc(-c2ccncc2)no1,-112*
Cc1ccccc1NC(=O)c1nnn(-c2ccc3c(c2)OCCO3)c1N,-135*
Cn1c(SCc2ccccc2F)nc2cccnc21,-101*
CCCc1nn(C)c(C(=O)Nc2ccc3ccccc3c2)c1Cl,-204*
CC(=O)Nc1cccc(NC(=O)c2cc3ccccc3o2)c1,-92*
Cc1ccc2oc(/N=C(\N)NC(=O)C(C)(C)C)nc2c1,96
SMILES,aSyn 5UTR act
O=C(CN1CCN(Cc2ccccc2)CC1)N/N=C/C=C/c1ccco1,-95*
c1ccc(CCNc2ncnc3ccccc23)cc1,-117*
Cc1ccc(C(=O)c2cc([N+](=O)[O-])ccc2N2CCCCC2)c(C)c1,69
Cc1cc(C)n(-c2nc(N(c3ccccc3)c3ccccc3)nc(-n3nc(C)cc3C)n2)n1,57
COc1ccc(-c2csc(-n3cccn3)n2)cc1,-153*
O=C(Nc1cnc2ccccn2c1=O)c1ccc(Cl)cc1,-139*
Cc1nc(NC(=O)c2cccnc2)ccc1Br,-83*
CC(C)(C)Cc1nc(-c2ccccn2)no1,-99*
CC(C)CN=CC1=C(O)c2ccccc2C1=O,-83*
Cc1ccc2nc(-c3ccc(SCC(=O)Nc4nc(C)cs4)nc3)[nH]c2c1,-247*
Cc1cc(Cl)c(O)c(-n2nc3ccccc3n2)c1,-143*
CCN(CC)C(=O)c1ccc(COc2ccc(Cl)c(C)c2)o1,-119*
CC1CCc2nc(NCCO)nc(C(F)(F)F)c2C1 (stereo not given),54
COCc1nnc(NC(=O)c2sc3ccccc3c2Cl)s1,-102*
Cc1cc(C)c2c3c(sc2n1)C(c1cccc(F)c1)C(C#N)=C(N)O3 (stereo not given),-76*
O=C(Nc1ccc([N+](=O)[O-])cc1)c1ccc(Cn2cc([N+](=O)[O-])cn2)cc1,79
Cc1[nH]nc2nc(SCC(=O)NCCC3=CCCCC3)n(-c3ccc(Br)cc3)c(=N)c12,75
N#Cc1ccc(-c2cn3c(n2)SCC3)cc1,-144*
Cc1cc(C(=O)O)ccc1N/C=C1\CCCC(C)C1=O (stereo not given),-131*
COc1ccccc1-c1cnn2c(NCCc3ccccc3)cc(C)nc12,-112*
COC(=O)CCn1nnc(-c2ccc(C(C)C)cc2)n1,119
c1ccc(Nc2nc(CSc3ncn[nH]3)cs2)cc1,-135*
COc1ccc(C(=O)NC(=S)NCC2CCCO2)cc1 (stereo not given),-71*
O=C(N/N=C/c1c(O)ccc2ccccc12)c1cccc(C(F)(F)F)c1,111
O=C(NCCCc1ccccn1)C1CCC(=O)N(Cc2cccc(F)c2)C1 (stereo not given),-117*
SMILES,aSyn 5UTR act
Cc1cc(C)n2ncc(/C(N)=N/OC(=O)c3ccccc3F)c2n1,-100*
O=C(Nc1ccc2nc3n(c(=O)c2c1)CCCC3)c1ccccc1F,-67*
O=C1C(C=NCc2ccccn2)=C(O)c2ccccc21,-106*
O=C(NC1CCCCC1)c1ccc(-c2ccccc2[N+](=O)[O-])o1,-83*
O=C(CSc1ccc(F)cc1)NC1CCCCC1,-69*
COc1ccc(C#Cc2ccc3c(c2)c(=O)c2ccccc2n3C)cc1,-125*
COc1cc(/C=N/NC(=O)c2ccccc2O)ccc1OCC(=O)Nc1ccccc1,-140*
NC(=O)c1c(NC(=O)C2CCCO2)sc2c1CCCC2 (stereo not given),-74*
Cc1cc(=O)oc2cc(NC(=O)c3c(Cl)cnn3C)ccc12,-76*
Cc1ccc2c(c1)NC(=O)c1cccnc1N2,-140*
O=C(/C=C/c1ccc2c(c1)OCO2)Nc1nc(-c2ccc(F)cc2)cs1,-62*
